According to the supplement of paper PMC7411640:
Where a name gives a salt, the structure may show the parent alone.

Tested on: MDA-MB-468
Test: phospho-S6 immunofluorescence (DAPI-normalised), per-plate z-score; higher = higher phospho-S6 signal (less pathway suppression)
Settings: 24 h
Procedure: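 GPCR-targeted compound library (MedChemExpress HY-L006) tested on MDA-MB-468 PTEN-null TNBC cells in 384-well plates at 0.1, 1 or 10 uM, combined with vehicle, GDC0941 450 nM or lapatinib 1 uM, for 24 h. Phospho-S6 (S240/244) immunofluorescence normalised to DAPI and expressed as a per-plate z-score; values are the mean of biological triplicates.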

Structure (SMILES) | phospho-S6 immunofluorescence (z-score) (co-treatment: GDC0941 450 nM) | phospho-S6 immunofluorescence (z-score) (co-treatment: lapatinib 1 uM) | phospho-S6 immunofluorescence (z-score) (co-treatment: vehicle)
COC(=O)[C@H](c1ccccc1Cl)N1CCc2sccc2C1 [Clopidogrel (hydrogen sulfate)] (compound 10 µM) | 0.58 | -1.03 | -0.92
Clc1ccc2c(c1)CCc1cccnc1C2=C1CCNCC1 [Desloratadine] (compound 10 µM) | -0.48 | -1.96 | 0.51
CC1(C)C(=O)N(CCN2CCC(C(=O)c3ccc(F)cc3)CC2)c2ccccc21 (compound 10 µM) | -0.29 | -0.77 | 0.28
CCN1CCC[C@H]1CNC(=O)c1cc(S(N)(=O)=O)ccc1OC [Levosulpiride] (compound 10 µM) | 0.22 | 0.89 | -0.63
COc1cc2nc(C3CC3)nc(N3CCN(c4ccccc4OC)CC3)c2cc1OC (compound 10 µM) | -1.77 | -0.08 | 0.05
Oc1cc2c(cc1O)C(c1ccccc1)CNCC2 (stereo not drawn) (compound 10 µM) | 0.77 | 0.35 | 1.06
CNS(=O)(=O)CCc1ccc2[nH]cc(C3CCN(C)CC3)c2c1 [Naratriptan (hydrochloride)] (compound 10 µM) | -0.23 | 0.4 | 0.18
O=C1CCc2ccc(OCCCCN3CCN(c4cccc(Cl)c4Cl)CC3)cc2N1 [Aripiprazole] (compound 10 µM) | -3.14 | -5.16 | -3.2
Cc1ccccc1C(=O)Nc1ccc(C(=O)N2CCCC(O)c3cc(Cl)ccc32)c(C)c1 (stereo not drawn) [Tolvaptan] (compound 10 µM) | 0.01 | -1.6 | -0.25
CNCCc1ccccn1 [Betahistine (dihydrochloride)] (compound 10 µM) | -1.02 | 0.1 | -0.72
CC(=O)Nc1cccc2c1c(Sc1ccc(Cl)cc1)c(C)n2CC(=O)O (compound 10 µM) | 0.52 | 0.08 | -0.17
CC(=O)OC(C)C[N+](C)(C)C (stereo not drawn) [Methacholine (chloride)] (compound 10 µM) | 0.63 | 0.47 | 1
Cc1noc(-c2ccc(-c3ccc(CC(=O)O)cc3)cc2)c1NC(=O)OC(C)c1ccccc1Cl (stereo not drawn) (compound 10 µM) | 0.23 | 0.28 | 0.02
CC(C(=O)Nc1cc(C#N)ccc1CCCC(=O)O)c1ccc(F)c2ccccc12 (stereo not drawn) (compound 10 µM) | -3.03 | -2.8 | -0.03
CCCc1nc(C(C)(C)O)c(C(=O)OCc2oc(=O)oc2C)n1Cc1ccc(-c2ccccc2-c2nnn[nH]2)cc1 [Olmesartan (medoxomil)] (compound 10 µM) | -0.4 | -0.27 | -0.03
CN(C)CC/C=C1/c2ccccc2Sc2ccc(Cl)cc21 [Chlorprothixene] (compound 10 µM) | 0.1 | -3.66 | 0.41
CC(C)(O)c1ccccc1CC[C@@H](SCC1(CC(=O)O)CC1)c1cccc(/C=C/c2ccc3ccc(Cl)cc3n2)c1 [Montelukast (sodium)] (compound 10 µM) | 0.45 | 0.97 | 1.39
CC(CN(C)C)CN1c2ccccc2CCc2ccccc21 (stereo not drawn) [Trimipramine (maleate)] (compound 10 µM) | -1.05 | -2.53 | -0.39
CCCC1O[C@@H]2C[C@H]3[C@@H]4CCC5=CC(=O)C=C[C@]5(C)[C@H]4[C@@H](O)C[C@]3(C)[C@]2(C(=O)CO)O1 (stereo partly drawn) [Budesonide] (compound 10 µM) | -0.53 | -0.12 | -0.2
OCC1OC(n2cnc3c(NC4CCCCC4)ncnc32)C(O)C1O (stereo not drawn) [N6-Cyclohexyladenosine] (compound 10 µM) | -0.37 | 1.37 | 0.6
Cc1noc(NS(=O)(=O)c2ccc(N)cc2)c1C [Sulfisoxazole] (compound 10 µM) | 1.15 | -0.03 | 0.55
Clc1ccc2nsnc2c1NC1=NCCN1 [Tizanidine (hydrochloride)] (compound 10 µM) | 1.42 | -0.07 | 0.54
CC(C)C[C@H](NC(=O)[C@H](CC(C)C)NC(=O)[C@H](Cc1ccccc1)NC(=O)[C@@H](N)CO)C(=O)N[C@@H](CCCN=C(N)N)C(=O)N[C@@H](CC(N)=O)C(=O)O (compound 10 µM) | -1.01 | -0.25 | 0.03
C[C@@H]1C[C@H]2[C@@H]3CCC4=CC(=O)C=C[C@]4(C)[C@@]3(F)[C@@H](O)C[C@]2(C)[C@@]1(O)C(=O)CO [Dexamethasone] (compound 10 µM) | 0.1 | 0.34 | 1.02
CN1CCc2c(c3ccccc3n2Cc2ccccc2)C1 [Mebhydrolin (napadisylate)] (compound 10 µM) | -0.29 | -1.06 | 0.64
O=C1Cc2cc(CCN3CCN(c4nsc5ccccc45)CC3)c(Cl)cc2N1 [Ziprasidone (hydrochloride monohydrate)] (compound 10 µM) | -5.1 | -9.79 | -5.97

Structure (SMILES) | phospho-S6 immunofluorescence (z-score) (co-treatment: GDC0941 450 nM) | phospho-S6 immunofluorescence (z-score) (co-treatment: lapatinib 1 uM) | phospho-S6 immunofluorescence (z-score) (co-treatment: vehicle)
C[C@H]1CN(C[C@H](Cc2ccccc2)C(=O)NCC(=O)O)CC[C@@]1(C)c1cccc(O)c1 [Alvimopan (dihydrate)] (compound 10 µM) | -0.22 | 0.49 | -0.86
COC(=O)[C@@H]1[C@H]2C[C@H]3c4[nH]c5ccccc5c4CCN3C[C@@H]2CC[C@@H]1O [Yohimbine (Hydrochloride)] (compound 10 µM) | 0.62 | 0.56 | 1.59
CC(C)[N+]1(C)[C@@H]2CC[C@H]1C[C@@H](OC(=O)C(CO)c1ccccc1)C2 (stereo partly drawn) [Ipratropium (bromide)] (compound 10 µM) | -0.02 | 0.28 | -0.61
CC(C)COc1ccc(CNC(=O)N(Cc2ccc(F)cc2)C2CCN(C)CC2)cc1 [Pimavanserin tartrate] (compound 10 µM) | -3.99 | -6.18 | -5.03
C[C@]12CCC(=O)C=C1CC[C@@H]1[C@@H]2C(=O)C[C@@]2(C)[C@H]1CC[C@]2(O)C(=O)CO [Cortisone] (compound 10 µM) | 0.47 | 0.58 | 1.14
COc1cc(C(=O)NS(=O)(=O)c2ccccc2C)ccc1Cc1cn(C)c2ccc(NC(=O)OC3CCCC3)cc12 [Zafirlukast] (compound 10 µM) | -2.01 | -0.41 | 0.19
N[C@@H](COP(=O)(O)O)C(=O)O [O-Phospho-L-serine] (compound 10 µM) | 0.23 | 0.05 | -0.66
Cc1ccc(Sc2ccccc2N2CCNCC2)c(C)c1 [Vortioxetine] (compound 10 µM) | -5.05 | -7.7 | -6.93
COc1ccc2cc(OCC3(C(=O)O)CN(C(=O)c4ccc(F)cc4)C3)ccc2c1 (compound 10 µM) | -1.13 | 0.61 | 0.47
COc1cc(C(C)=O)ccc1OCCCN1CCC(c2noc3cc(F)ccc23)CC1 [Iloperidone] (compound 10 µM) | 0.52 | -0.23 | 0.38
CC(C)(Cc1nc(-c2ccc(O)cn2)no1)C(=O)NC1=C(C(=O)O)CCCC1 (compound 10 µM) | 0.73 | 0.37 | 1.12
CN(C)C(=O)N[C@H]1CC[C@H](CCN2CCN(c3cccc(Cl)c3Cl)CC2)CC1 [Cariprazine (hydrochloride)] (compound 10 µM) | 0.26 | -1.23 | 1.3
Clc1ccc2c(c1)N=C(N1CCNCC1)c1ccccc1N2 [N-Desmethylclozapine] (compound 10 µM) | -0.56 | -3.16 | -0.88
O=C(O[C@H]1CN2CCC1CC2)N1CCc2ccccc2[C@@H]1c1ccccc1 [Solifenacin (Succinate)] (compound 10 µM) | 1.65 | 1.13 | -0.65
Cc1cc(O[C@@H](CCC(F)(F)F)c2ccc(C(=O)NCCC(=O)O)cc2)cc(C)c1-c1ccc(C(C)(C)C)cc1 [Adomeglivant] (compound 10 µM) | -4.72 | -7.2 | -6.79
CCCCc1nc(C)c(CC(=S)N(C)C)c(=O)n1Cc1ccc(-c2ccccc2-c2nnn[nH]2)cc1 [Fimasartan] (compound 10 µM) | 0.34 | 1.66 | -0.04
N[C@@H](CCC(=O)O)C(=O)[O-].[Na+] [L-Glutamic acid monosodium salt] (compound 10 µM) | 0.12 | -0.6 | -0.39
COc1ccc(CCN2CCN(CCCc3ccccc3)CC2)cc1OC [SA4503 (dihydrochloride)] (compound 10 µM) | 0.13 | -0.13 | -0.47
CN1CCCC(n2nc(Cc3ccc(Cl)cc3)c3ccccc3c2=O)CC1 (stereo not drawn) [Azelastine (hydrochloride)] (compound 10 µM) | 0.6 | -0.25 | 0.16
OCCOCCN1CCN(C(c2ccccc2)c2ccc(Cl)cc2)CC1 (stereo not drawn) [Hydroxyzine (dihydrochloride)] (compound 10 µM) | 0.45 | -0.69 | 0.24
CC(C)OC(=O)N1CCC(Oc2ncnc3c2cnn3-c2ccc(S(C)(=O)=O)cc2F)CC1 (compound 10 µM) | -0.32 | -0.15 | -0.38
CC(CN1c2ccccc2Sc2ccccc21)N(C)C (stereo not drawn) [Promethazine (hydrochloride)] (compound 10 µM) | -1.86 | -2.76 | -0.84
Cc1ccc2c(c1CCC(=O)O)CC[C@@H](NS(=O)(=O)c1ccc(Cl)cc1)C2 [Terutroban] (compound 10 µM) | -0.9 | 0.55 | -0.1
OC[C@H]1O[C@@H](n2cnc3c(N[C@H]4CCC[C@@H]4O)ncnc32)[C@H](O)[C@@H]1O (compound 10 µM) | 0.54 | 0.82 | 0.2
O=C(Nc1ccc([N+](=O)[O-])cc1O)Nc1ccccc1Br (compound 10 µM) | -1.44 | 0.89 | -0.39
